Source: paper PMC4336329 (PLoS ONE, 2015)
Out of some 310,000 compounds screened, about 14,000 (4.5%) showed an effect of 50% or more. The effect is printed as a negative number. The sample holds strong results, similar compounds and a random draw of the others, so the mix is not that of the screen.

target: human ether-à-go-go-related gene (hERG) potassium channel (human, UniProt Q12809); test: primary screen, population patch clamp on CHO cells stably expressing hERG; higher = less effect of the substance
Procedure: Briefly, Chinese hamster ovary (CHO) cells stably expressing the hERG channel were dislodged from tissue culture flasks and dispensed into PPC plates. […] During the recording, background leak currents were estimated by a 100 ms step to -80 mV from an initial holding potential of -70 mV and subtracted from the subsequent current measurement. The campaign was conducted in two phases using slight differences in recording protocol. In the first phase, the initial voltage pulse used a 100 ms step to -30 mV from a holding potential of -70 mV, a 2 s conditioning step to +25 mV, and a 2 s test step to -30 mV. During the second phase of the screen, the potential during the conditioning step was raised to +45 mV. In both phases of the campaign, a secondary voltage pulse was applied using the same parameters as the second phase initial pulse. The initial and secondary pulses were applied in the absence of compound, and upon application of 1 μM and 10 μM test concentrations. […]
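Note: peak tail current of the secondary pulse compared with the same well before compound.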

human ether-à-go-go-related gene (hERG) potassium channel, sequence (Q12809 whole entry, looked up): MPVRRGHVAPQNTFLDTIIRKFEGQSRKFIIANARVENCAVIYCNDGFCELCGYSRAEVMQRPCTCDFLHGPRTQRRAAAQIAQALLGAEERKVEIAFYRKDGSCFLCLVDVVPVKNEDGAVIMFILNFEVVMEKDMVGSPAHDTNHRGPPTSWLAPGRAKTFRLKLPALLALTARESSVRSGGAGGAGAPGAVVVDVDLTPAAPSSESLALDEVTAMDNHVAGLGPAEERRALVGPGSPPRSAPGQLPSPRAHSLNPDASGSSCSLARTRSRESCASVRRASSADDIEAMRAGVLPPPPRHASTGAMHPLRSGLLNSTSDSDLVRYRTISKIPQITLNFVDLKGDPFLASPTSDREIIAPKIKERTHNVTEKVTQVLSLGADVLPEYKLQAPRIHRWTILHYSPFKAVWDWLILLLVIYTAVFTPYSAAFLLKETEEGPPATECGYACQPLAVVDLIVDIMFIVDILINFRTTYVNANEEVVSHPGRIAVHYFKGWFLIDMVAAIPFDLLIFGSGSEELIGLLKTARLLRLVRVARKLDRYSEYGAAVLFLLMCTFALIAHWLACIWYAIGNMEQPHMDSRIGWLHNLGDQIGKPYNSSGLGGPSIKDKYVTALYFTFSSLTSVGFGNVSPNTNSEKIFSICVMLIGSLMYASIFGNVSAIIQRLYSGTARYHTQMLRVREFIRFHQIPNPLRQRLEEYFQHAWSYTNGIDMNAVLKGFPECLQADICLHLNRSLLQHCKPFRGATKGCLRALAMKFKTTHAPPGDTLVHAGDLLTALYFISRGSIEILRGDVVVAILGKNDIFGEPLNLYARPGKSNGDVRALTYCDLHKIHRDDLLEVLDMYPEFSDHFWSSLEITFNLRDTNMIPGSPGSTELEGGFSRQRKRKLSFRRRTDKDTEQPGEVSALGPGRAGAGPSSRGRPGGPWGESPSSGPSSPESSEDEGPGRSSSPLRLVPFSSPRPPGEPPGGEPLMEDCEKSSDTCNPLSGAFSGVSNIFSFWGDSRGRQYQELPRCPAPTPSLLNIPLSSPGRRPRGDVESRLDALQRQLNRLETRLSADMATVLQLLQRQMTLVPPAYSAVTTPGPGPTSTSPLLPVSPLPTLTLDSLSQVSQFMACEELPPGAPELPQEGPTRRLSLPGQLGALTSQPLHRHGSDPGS

SMILES | hERG current change (%, negative = inhibition) at 10uM
O=C(CCS(=O)(=O)c1ccc(Br)cc1)NC1CCCC1 | 11.6%
CCN(CCNC(=O)CC1Oc2ccccc2NC1=O)c1ccccc1 (stereo not shown) | 9.82%
CCOC(=O)c1cnc2ccc(C)cc2c1NCCN1CCOCC1.Cl | -65.7%
O=C(N/N=C/c1cc(Br)c(O)c(Br)c1O)c1ccc2c(c1)OCCO2 | -26.9%
CN(C)CCCNc1oc(/C=C/c2ccccc2)nc1C#N | -32.5%
O=C(COC(=O)C1CCN(S(=O)(=O)c2cccs2)CC1)NCc1ccccc1 | -23.6%
CC(=O)N1CCN(c2ccc([N+](=O)[O-])cc2C#N)CC1 | -88%
CCOc1ccc(NC(=O)C2CC(=O)OC2c2ccccc2)cc1 (stereo not shown) | 6.5%
Cc1c(Cl)cccc1Nc1nc(N)nc(CN2CCCCCC2)n1 | -74.6%
CCN(CC)C(=O)c1c[nH]c2ccc(S(=O)(=O)Nc3cc(C)cc(C)c3)cc2c1=O | -0.741%
CCN1CCCC1CNCc1cc(OC)c(OC)c(OC)c1.Cl (stereo not shown) | 1.63%
COc1cccc(-c2nn(-c3ccccc3)cc2CN(C)Cc2c(C)nc3ccccn23)c1 | -59.9%
CCOC(=O)CSc1nc2c(sc3ccccc32)c(=O)n1CCCN1CCOCC1 | -65.9%
Cc1cc(NC(=O)CN(C)S(=O)(=O)c2ccc(-c3ccc(=O)[nH]n3)s2)ccc1Br | 7.95%
O=C(O)c1ccc(NC(=O)C2CCCCC2)cc1 | -7.8%
CC1CCCN(CC(O)COC(c2ccccc2)c2ccccc2)C1 (stereo not shown) | -65%
CS(=O)(=O)NCCSCc1c(F)cccc1Cl | 1.87%
O=C1COc2ccc3ccccc3c21 | -4.35%
CC1c2ccccc2SC(CCCN(C)C)c2ccccc21.O=C(O)/C=C\C(=O)O (stereo not shown) | -19.2%
CN(C)S(=O)(=O)c1ccc(C(=O)OCC(=O)Nc2cccnc2Cl)cc1 | 1.64%
Cc1ccc(C(c2sc3nc(C)nn3c2O)N2CC(C)OC(C)C2)cc1 (stereo not shown) | 13.3%

SMILES | hERG current change (%, negative = inhibition) at 10uM
Cc1cc(/C=C(\C#N)C(=O)NCCc2c[nH]c3ccccc23)c(C)n1C | 3.85%
CCOc1cccc(OCCCOc2cccc3cccnc23)c1 | -8.52%
O=C(N/N=C/c1cccnc1)c1cc2ccccc2cc1O | 5.26%
CCN1C=C(Cc2cccs2)C2=C(C1)C(c1cccs1)C(C#N)=C(N)O2 (stereo not shown) | -16.8%
C/C(=N\NC(N)=S)C1(C)CCCCC1 | 9.27%
Cc1cccc(Cn2c(N(C)Cc3ccccc3)nc3c2c(=O)[nH]c(=O)n3C)c1 | -9.99%
COc1cc(C2C(C#N)=C(N)Oc3c2c(-c2ccccc2)nn3-c2ccccc2)cc(OC)c1OC (stereo not shown) | -65%
Cc1ccc(NC(=O)c2sc(C)nc2C)c(C)c1 | 1.97%
Cc1nc(/N=C(\N)NC(=O)NC2CCCCC2)nc2ccccc12 | -21%
Cc1ccc(C2c3[nH]c4ccccc4c3C[C@H]3C(=O)N(c4ccccc4C(=O)NCCN4CCOCC4)C(=O)N23)cc1 (stereo partly shown) | -24.9%
COC(=O)[C@@]1(Cc2ccc(OC)cc2)[C@H]2c3cc(C(=O)N4CCCC4)n(CCO)c3C[C@H]2CN1C(=O)c1ccccc1 | -34.9%
O=C(Nc1ccccc1)NC1CCN(CCCN2C(=O)c3ccccc3C2=O)CC1 | -61.4%
Fc1ccc(-c2nnc(Cc3nnc(-c4ccc(F)cc4)o3)o2)cc1 | 10.8%
O=C(CN1CCN(Cc2ccccc2)CC1)Nc1ccc(-n2cnnn2)cc1 | -48%
CN(Cc1ccccn1)C(=O)C1CCC(=O)N(Cc2cccc(F)c2)C1 (stereo not shown) | 6.47%
N#Cc1cc(Oc2ccc(Cl)cc2)c(N2CCOCC2)cc1C#N | -1.79%
Cc1cc(C)n2nc(SCc3nnc(SCc4ccccc4)s3)nc2n1 | -28.6%
CN(CCCC(=O)Nc1ccccc1)S(=O)(=O)c1ccc(Cl)cc1 | -47.9%
CCOc1ccc(NC(=S)N(CCOC)C2CCN(C(C)C)CC2)cc1 | -29%
Cn1c(C(=O)NC2CCCCC2)cc2sccc21 | -7.87%
O=C(CSc1ccccc1C(=O)O)NC1CCCCCCC1 | 17.6%

SMILES | hERG current change (%, negative = inhibition) at 10uM
O=C(CN1CCC2(CC1)OCCO2)c1ccc2cc[nH]c2c1 | -15.2%
NC(=O)C[n+]1cccc2ccccc21.[I-] | 9.16%
CCC1(C)Cc2ccccc2-c2c1c(=O)n(-c1ccc(C)cc1)c1nnnn21 (stereo not shown) | 2.8%
CN(CC(=O)Nc1ccc2c(c1)OCO2)S(=O)(=O)c1ccc(F)cc1 | -4.45%
CC(C)CN(CCNC(=O)CN1N=C(c2ccc(Cl)cc2)CCC1=O)CC(C)C | -42.4%
O=C(CCN1CCN(S(=O)(=O)c2ccc(Br)cc2)CC1)Nc1ccccc1F | -31.2%
CC1Cc2nc(SCC(=O)N3CCN(c4ccccc4)CC3)n(CCc3ccccc3)c(=O)c2S1 (stereo not shown) | -47.1%
COc1ccc(CN2CCC(CO)(CCOc3ccccc3)CC2)cc1C | -81.8%
Cc1ccc(C2=NN(CC(=O)NCCC(C)C)C(=O)CC2)cc1 | 4.58%
CCN(CC)S(=O)(=O)c1ccc(N2CCN(C)CC2)c(NC(=O)c2cc(=O)c3ccccc3o2)c1 | -18.4%
O=C(C[n+]1cn(C(F)F)c2ccccc21)c1ccc(OC(F)F)cc1.[Br-] | -74.9%
O=C1C2CCCN2C(=O)N1CCCCN1CCN(c2ccc(F)cc2)CC1 (stereo not shown) | -43.2%
CCOCCCNC(=O)c1cccc(OC2CCN(S(C)(=O)=O)CC2)c1 | 12.6%
Cc1cc(C)nc(/N=C(\N)Nc2ccc([N+](=O)[O-])cc2)n1 | -25%
Cc1cccc(NC(=O)CN2CCN(C(=O)c3cnn(Cc4ccccc4)c3)CC2)c1C | -87.2%
Cc1noc(C)c1NC(=O)N1CCN(Cc2ccccc2)CC1 | 8.04%
COc1cccc(NC(=S)N(CCCN2CCCC(C)C2)Cc2cccs2)c1 (stereo not shown) | -67.4%
CCO[C@@H]1OC(C(N)=O)=C[C@H](c2cn(C(C)=O)c3ccccc23)[C@H]1CCCO | 6.45%
CCSc1nnc(NC(=O)C2Cc3ccccc3CN2C(=O)c2ccco2)s1 (stereo not shown) | -10.3%
